Laboratory results published in PubChem BioAssay (NCI).
The panel holds about 83,000 compounds, 20% with a hit somewhere; the sample as a whole holds those more often.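 In brief: 96-well plates, 48 h treatment, single concentration, percent growth endpoint.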 Values without a mark were called inactive. Calls of active or inactive are those of the source. Rule for the calls: active = growth percent below 10; inactive = the rest.

Each compound was assayed on SN12C renal (assay: NCI-60 one-dose screen, 48 h (100 = growth as untreated, 0 = no growth, -100 = all killed)). Conditions: 10 µM unless noted.

Row | SMILES | growth
1 | O=C(Nc1ccc(Cl)cc1)Nc1ccc(Cl)c(Cl)c1 | 6.47% (active)
2 | CC(C)Cc1ccc(C(C)C(=O)NCc2ccc(Cn3c(=O)sn(-c4ccc(Cl)cc4)c3=O)cc2)cc1 (stereo not given) | 84.1%
3 | COc1ccc(/C=N/NC(=O)c2cccc3cc[nH]c23)cc1O | 53.9%
4 | COc1cc(NCC(O)CN(CC(C)C)C2CCCC2)c2ncccc2c1 (stereo not given) | 86.4%
5 | COc1cccc(CCC(=O)c2cc3c(N)c(C(=O)Nc4ccccc4)sc3nc2C)c1 | 35%
6 | CN1CCN(CCCNc2nccc(-c3c(-c4ccc(F)c(O)c4)nc4sccn34)n2)S1(=O)=O | 85.1%
7 | COc1ccccc1Nc1cc(O)c2c(=O)cc(-c3ccccc3)oc2c1 | 36.6%
8 | C[C@@H]1CN(Cc2ccc(/C=C/c3n[nH]c4ccc5nc(-c6cn[nH]c6C(F)(F)F)c6c(c5c34)CCCC6)cc2)C[C@H](C)O1 | 12.6%
9 | COc1ccc(-c2ncc(-c3ccccc3)[nH]2)cc1OC | 100%
10 | CCOC(=O)c1ccc(Nc2ccnc(SCC(=O)c3ccc(C#N)cc3)n2)cc1 | 73.8%
11 | CCCCCCCCCCCCCCCCCCOc1ccccc1N | 27.8%
12 | COc1ccc(C2CC(c3cccc(Nc4ccncc4)c3)=NN2c2ccc(Cl)cc2)cc1 (stereo not given) | 63.7%
13 | O=C(Nc1ccccc1)Oc1ccccc1-c1ccccc1 | 98.5%
14 | Clc1ccc(C2CC(c3cccc(Nc4ccncc4)c3)=NN2c2ccc(Cl)cc2)cc1 (stereo not given) | 39.6%
15 | Clc1ccc(N2N=C(c3cccc(Nc4ccncc4)c3)CC2c2ccc(Br)cc2)cc1 (stereo not given) | 54.3%
